Sampled rows, rich in hits. Any-hit rate of the full collection: about 0.92%.
CIT2 TOR yeast: modulators of CIT2-GFP expression in yeast, primary screen, S. cerevisiae, GFP fusion, multiplex flow cytometry, MLPCN library; AID 2029, 2009; GFP response vs DMSO, % at 10 µM; S. cerevisiae CIT2-GFP strain, 3 h; 100 means same as DMSO wells; 320,000 compounds, 0.065% hits;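 active = GFP response relative to DMSO above a set limit, near the screen mean plus 3 SD, cut at about 150% in these data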;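 also: ratio of well median GFP fluorescence to mean of DMSO wells on the plate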
AGP1-GFP MLPCN: modulators of AGP1-GFP expression in yeast TOR pathway, primary screen, cell-based, multiplex flow cytometry, S. cerevisiae, MLPCN library. 3 h; GFP as percent of DMSO wells. GFP response vs DMSO, % at 10 µM. 320,000 compounds, 0.02% hits. AID 2066, 2009;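 active = GFP response relative to DMSO above a set limit, near screen average plus 3 SD, cut at about 150% in these data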;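 also: median GFP channel fluorescence of the gated AGP1 strain per well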
MEP2 TOR yeast: modulators of MEP2-GFP levels in yeast, primary screen, S. cerevisiae, multiplex flow cytometry, MLPCN library; 330,000 compounds, 0.51% hits; GFP response vs DMSO, % at 10 µM; S. cerevisiae MEP2-GFP strain, 3 h; 100% = DMSO control level;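 active = GFP response versus DMSO above a set limit, roughly screen mean plus 3 SD, cut at about 180% in these data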;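 also: median GFP fluorescence of the barcode-gated MEP2-GFP cells per well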
RPL19A-GFP yeast: RPL19A-GFP expression modulators in yeast, primary screen, cell-based, S. cerevisiae, multiplex flow cytometry, MLPCN. AID 2025, 2009. percent response vs DMSO, % at 10 µM. 330,000 compounds, 0.3% hits. S. cerevisiae RPL19A-GFP strain, 3 h; active compounds read low;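 active = percent response vs DMSO below 50%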;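 also: median channel GFP fluorescence of the barcoded RPL19A-GFP strain; lower means less RPL19A-GFP as with rapamycin TOR inhibition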
LAP4-GFP MLPCN: modulators of LAP4-GFP expression in yeast, primary screen, S. cerevisiae, multiplex flow cytometry, MLPCN library; 3 h; median GFP as percent of DMSO wells; GFP response vs DMSO, % at 10 µM; 320,000 compounds, 0.34% hits; AID 2023, 2009;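 active = GFP response vs DMSO above a set limit, about the screen mean plus 3 SD, cut at about 150% in these data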
LAP4-GFP pick2: LAP4-GFP expression modulators in yeast, confirmation, cell-based, second cherry pick, flow cytometry; GFP response vs DMSO, % at 10 µM; shares compounds with LAP4-GFP MLPCN; S. cerevisiae LAP4-GFP strain, 3 h; 590 compounds, 20% hits; AID 2621, 2010;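 active = GFP signal as percent of the solvent control above about 150%, meaning raised reporter expression, limit read from the data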
MEP2-GFP pick2: modulators of MEP2-GFP levels in yeast, confirmation, S. cerevisiae, flow cytometry GFP, second cherry picks. AID 2622, 2010. GFP response vs DMSO, % at 10 µM. 590 compounds, 10% hits. S. cerevisiae MEP2-GFP strain, 3 h. shares compounds with LAP4-GFP MLPCN;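 active = GFP signal above 150% of the solvent control wells, that is a rise of more than half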;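 also: median channel GFP fluorescence of all gated yeast cells per well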
RPL19A GFP CP2: RPL19A-GFP modulators in TOR pathway yeast, confirmation, cell-based, S. cerevisiae, flow cytometry, second cherry pick. shares compounds with LAP4-GFP MLPCN. AID 2623, 2010. 590 compounds, 3% hits. GFP response vs DMSO, % at 10 µM. S. cerevisiae RPL19A-GFP strain, 3 h; active compounds read low; 100% means same as DMSO wells;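 active = under 65% GFP response relative to DMSO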;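 also: median GFP channel fluorescence per well over the all cells gate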
CIT2-GFP pick2: modulators of CIT2-GFP expression in yeast, confirmation, flow cytometry, second cherry pick, single plex. shares compounds with LAP4-GFP MLPCN. S. cerevisiae CIT2-GFP strain, 3 h; DMSO control wells read 100%. GFP response vs DMSO, % at 10 µM. 590 compounds, 8% hits;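 active = GFP response vs DMSO above about 150%, limit read from the data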;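 also: median green fluorescence per well over all gated yeast cells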
AGP1 GFP CP2: AGP1-GFP expression modulators, hit retest, confirmation, cell-based, flow cytometry, S. cerevisiae, cherry pick set 2; shares compounds with LAP4-GFP MLPCN; S. cerevisiae AGP1-GFP strain, 3 h; percent response vs DMSO, % at 10 µM; 590 tested, under 10 active;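 active = over 150 percent of DMSO response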;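 also: median GFP channel fluorescence over all cells without mother daughter split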
s288c autofluor: compound autofluorescence in yeast s288c, dose response, artefact control for yeast TOR pathway GFP screen, s288c strain | shares compounds with LAP4-GFP MLPCN | S. cerevisiae s288c, 520 nm autofluorescence, flow cytometry, 3 h; active compounds read high; zero means same as solvent-only cells | fluorescence change (kMESF span) at 33 µM | 610 tested, under 10 active;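 active = fluorescence span over the dose series, or activity score, above about 33, limit read from the data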
Yeast autofl DR: autofluorescence of compounds in yeast s288c, dose response, artefact control for yeast TOR pathway GFP screen, primary hits, KU SAR, s288c parental. fluorescence change (span) at 33 µM. S. cerevisiae s288c parental, compound autofluorescence, flow cytometry, 3 h. 110 tested, under 10 active. shares compounds with LAP4-GFP MLPCN;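 active = fluorescence change span, or the activity score built from it, above 25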
TORC1 bypass: wild-type yeast growth inhibition sparing TORC1 bypass cells, mechanism study for yeast TOR pathway GFP screen, BY4741 wild type, TORC1 bypass strain. shares compounds with LAP4-GFP MLPCN. S. cerevisiae BY4741 spot growth rating, 48-72 h; active compounds read low. growth rating (0-3) at 30 µM. 120 tested, under 10 active. AID 504456, 2011;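 active = growth rating at most 1 for wild type yeast while the TORC1 bypass strain still grows fully, rated 3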
Of the large screens only hits and unclear results are named; the others gave an inactive call (follow-up assays come after a bar, where shown); ! = a repeat was not active.

CS(=O)(=O)c1nc(-c2ccccc2)cc(C(F)(F)F)n1	LAP4-GFP MLPCN 160 | s288c autofluor inactive
Cn1c2c(c3ccccc31)CCN1CCC[C@]21c1ccccc1	none
Oc1ccc2ccccc2c1/C=N/Nc1nnc(-c2ncc[nH]2)c2ccccc12	MEP2 TOR yeast 194, LAP4-GFP MLPCN 277 | s288c autofluor 40
O=C(Oc1c(Cl)cc(Cl)c2cccnc12)c1ccco1	LAP4-GFP MLPCN 230 | s288c autofluor inactive | Yeast autofl DR inactive | TORC1 bypass inactive
CN(CC1CCOCC1)C(=O)CC1C(=O)NCCN1C/C=C/c1ccccc1 (stereo unspecified)	none
Cc1ccc(N2C(=O)CC(Sc3ncn[nH]3)C2=O)cc1C (stereo unspecified)	LAP4-GFP MLPCN 151 | s288c autofluor inactive
CCCN1C(=O)CC(C(=O)OC)=C1C	none
COc1ccc(-c2cc(C(=O)Nc3ccccc3)on2)cc1	none
COc1ccc(N2CCN(C(=O)c3cccc4nc(C)oc34)CC2)cc1	none
CCC(C)NC(=O)CS(=O)Cc1nc(-c2cccc(C)c2)oc1C (stereo unspecified)	LAP4-GFP MLPCN 155.7 | LAP4-GFP pick2 inactive | MEP2-GFP pick2 inactive | RPL19A GFP CP2 inactive | CIT2-GFP pick2 inactive | AGP1 GFP CP2 inactive
O=C1c2cc(Br)ccc2N(Cc2ccc(Br)cc2)S(=O)(=O)C1c1cc(Cl)c(Cl)cc1[N+](=O)[O-] (stereo unspecified)	none
COc1cc(/C=N/n2cnnc2)ccc1OCc1ccccc1	none
Cc1noc(C)c1C(=O)Nc1ccc(N(C)C)cc1	CIT2 TOR yeast 162 | LAP4-GFP pick2 inactive | MEP2-GFP pick2 inactive | RPL19A GFP CP2 inactive | CIT2-GFP pick2 inactive | AGP1 GFP CP2 inactive
Cc1ccc(C)c(NC(=O)COC(=O)CCCN=C2NS(=O)(=O)c3ccccc32)c1	none
CC(C)CCN1C(=O)c2ccc(C(=O)NCc3ccccn3)cc2C1=O	LAP4-GFP MLPCN 164 | LAP4-GFP pick2 inactive | MEP2-GFP pick2 inactive | RPL19A GFP CP2 inactive | CIT2-GFP pick2 inactive | AGP1 GFP CP2 inactive
COc1ccccc1[C@@H]1C(c2cccc(Cl)c2)=NN(c2ccccc2)[C@H]1C(=O)N1CCOC1=O	CIT2 TOR yeast inconclusive
O=C(O)c1ccccc1OCCOc1ccccc1C(=O)O	none
Oc1ccc(Cl)cc1/C=N/c1nccs1	none
Cc1cc(NC(=O)CCS(=O)(=O)c2nc(-c3ccccc3)cc(C(F)(F)F)n2)no1	none
COc1cccc(C(=O)NCCS(=O)(=O)NCc2ccco2)c1	LAP4-GFP MLPCN 150.6 | LAP4-GFP pick2 inactive | MEP2-GFP pick2 inactive | RPL19A GFP CP2 inactive | CIT2-GFP pick2 inactive | AGP1 GFP CP2 inactive
O=C(O)CCCc1ccc2c(c1)CCc1ccccc1-2	LAP4-GFP MLPCN 173 | LAP4-GFP pick2 inactive | MEP2-GFP pick2 inactive | RPL19A GFP CP2 inactive | CIT2-GFP pick2 inactive | AGP1 GFP CP2 inactive
COc1cc(CNC(=O)CCCCCCC(C)C)ccc1O	LAP4-GFP MLPCN 158 | LAP4-GFP pick2 160 | MEP2-GFP pick2 211 | RPL19A GFP CP2 inactive | CIT2-GFP pick2 188 | AGP1 GFP CP2 inactive | s288c autofluor inactive
CSc1nc(C)cc(-c2cc(C(=O)Nc3ccccc3)on2)n1	none | LAP4-GFP pick2 inactive | MEP2-GFP pick2 inactive | RPL19A GFP CP2 inactive | CIT2-GFP pick2 inactive | AGP1 GFP CP2 inactive
C=C1CCN(Cc2ccccc2)S(=O)(=O)c2ccccc21	LAP4-GFP MLPCN 162.6 | LAP4-GFP pick2 inactive | MEP2-GFP pick2 inactive | RPL19A GFP CP2 inactive | CIT2-GFP pick2 inactive | AGP1 GFP CP2 inactive
CCOc1cc(-c2nccc3cc(OC)c(OC)cc23)cc(OCC)c1OCC	none
CCC(CO)NCc1ccc(OCC(O)c2ccccc2)c(OC)c1 (stereo unspecified)	none
CC[C@]1(c2ccccc2C)ON(c2ccccc2C(F)(F)F)C1=O	none | LAP4-GFP pick2 inactive | MEP2-GFP pick2 inactive | RPL19A GFP CP2 inactive | CIT2-GFP pick2 inactive | AGP1 GFP CP2 inactive | s288c autofluor inactive
COc1ccccc1N=Nc1ccc(O)c2ncccc12	LAP4-GFP MLPCN 249.3 | s288c autofluor inactive
O=C(NCC(c1ccc(F)cc1)N1CCOCC1)c1ccc(OCc2ccccc2)cc1 (stereo unspecified)	none
CCCCN(CCCNC(=O)c1ccc(CS(=O)(=O)c2ccc(OC)cc2)o1)Cc1ccccc1	none | LAP4-GFP pick2 inactive | MEP2-GFP pick2 inactive | RPL19A GFP CP2 inactive | CIT2-GFP pick2 inactive | AGP1 GFP CP2 inactive
c1ccc(-c2csc(Nc3cccnc3)n2)nc1	none | LAP4-GFP pick2 inactive | MEP2-GFP pick2 inactive | RPL19A GFP CP2 inactive | CIT2-GFP pick2 inactive | AGP1 GFP CP2 inactive | s288c autofluor inactive
Cc1cc2c(cc1C)C(c1ccccc1OC(C)C)CC(=O)N2 (stereo unspecified)	none
CSc1nc(Cc2ccc(Cl)cc2)nc2ccccc12	LAP4-GFP MLPCN 161 | LAP4-GFP pick2 inactive | MEP2-GFP pick2 inactive | RPL19A GFP CP2 inactive | CIT2-GFP pick2 inactive | AGP1 GFP CP2 inactive
Nc1nc(NCc2ccccc2)nc(Nc2cccc(F)c2)c1[N+](=O)[O-]	none | Yeast autofl DR inactive | TORC1 bypass inactive
COc1cc(/C=C/C(=O)N2CCN(C)CC2)cc(S(=O)(=O)N2CCc3ccccc32)c1OC	none | LAP4-GFP pick2 inactive | MEP2-GFP pick2 inactive | RPL19A GFP CP2 inactive | CIT2-GFP pick2 inactive | AGP1 GFP CP2 inactive
